Laboratory results: the supplement of paper PMC10981050
Values joined by “and” are separate entries in the source; they are usually repeats but may differ in a detail not shown here. Identical values can stand only once. Counter-ions that a name gives are not always drawn.

Tests used:
Assay in all cases: cell viability relative to vehicle control; higher = less cytotoxic
Settings in all cases: 10 µM
[1] = system: K562
How it was run: (§1)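 CRISPR-edited mutant clones and isogenic wild-type clones from four leukaemia lines were screened against Selleck bioactive, kinase and epigenetic probe libraries, with identity-inconsistent compounds excluded. Each compound was acoustically dispensed at a single 10 µM dose into 384-well plates holding 2000 cells in 50 µL medium per well. After 48 h the supernatant was removed and CellTiter-Glo luminescence was read. Viability was expressed as percent of the on-plate vehicle control and analysed in Genedata Screener.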

[2] = system: MARIMO
How it was run: as §1

[3] = system: MOLM14
How it was run: as §1

[4] = system: OCI-AML2
How it was run: as §1

Row | Compound | cell viability ([1]; SRSF2 genotype: SRSF2 P95H/wt) | cell viability ([1]; SRSF2 genotype: SRSF2 wt/wt) [%] | cell viability ([2]; SRSF2 genotype: SRSF2 P95H/wt) [%] | cell viability ([2]; SRSF2 genotype: SRSF2 wt/wt) [%] | cell viability ([3]; SRSF2 genotype: SRSF2 P95H/wt) [%] | cell viability ([3]; SRSF2 genotype: SRSF2 wt/wt) [%] | cell viability ([4]; SRSF2 genotype: P95H/wt) [%] | cell viability ([4]; SRSF2 genotype: wt/wt) [%]
1 | CCCCCCCCOC(=O)c1cc(O)c(O)c(O)c1 [Octyl gallate] | 47.3% and 44.6% | 58.7 | 32.3 | 51 | 48.4 | 28.9 | 52.9 | 56.1
2 | CC(C)Cc1ccc(C(C)C(=O)O)cc1 (stereo not drawn) [Ibuprofen (Advil)] | 99.3% and 98.5% | 92.9 | 95.1 | 100 | 100 | 101 | 87.7 | 101
3 | Cn1c(-c2ccccc2C(F)(F)F)nnc1C12CCC(c3noc(C4CC(F)(F)C4)n3)(CC1)CC2 | 87.3% and 92.5% | 84.7 | 88 | 99.8 | 79.8 | 87.7 | 99 | 94.8
4 | O=C1C[C@@H](c2ccccc2)Oc2cc(O)cc(O)c21 [Pinocembrin] | 91.6% and 92.5% | 95.4 | 96.4 | 99.8 | 109 | 112 | 95.1 | 87.8
5 | NC(=O)c1ccc(OCCCN2CC3CCCC3C2)cc1 (stereo not drawn) | 102% and 107% | 104 | 106 | 98 | 100 | 101 | 114 | 98
6 | Fc1ccc(C(c2ccc(F)cc2)N2CCN(C/C=C/c3ccccc3)CC2)cc1 [Flunarizine 2HCl] | 67.8% and 82.2% | 72.8 | 50.4 | 37.9 | 46.8 | 60.7 | 28.7 | 26.7
7 | O=C1Cc2ccccc2N1 [Oxindole] | 96.9% and 92% | 98.4 | 98.2 | 103 | 95 | 98.9 | 95.9 | 105
8 | Cc1ccc(NCCN(C)CCNc2ccnc3cc(Cl)ccc23)c2c(=O)c3ccccc3sc12 | 75.8% and 92.5% | 76.6 | 78 | 88.2 | 81 | 79.7 | 85.9 | 84
9 | CN1CCC[C@H]1c1cccnc1 [nicotine ditartrate] | 101% and 97.3% | 97.6 | 105 | 117 | 99.1 | 101 | 95.6 | 106
10 | CC(=O)O[C@H]1CC/C(C)=C/CC/C(C)=C/C[C@]2(C(C)C)CC[C@@]1(C)O2 [Incensole acetate] | 85.8% and 85.7% | 91.2 | 85.1 | 89.2 | 68.8 | 67.7 | 84.1 | 85.2
11 | Cc1nnsc1C(=O)Nc1ccc(-n2nc(C(F)(F)F)cc2C(F)(F)F)cc1 | 78.2% and 82% | 76.3 | 86.6 | 98.2 | 107 | 99.1 | 76.6 | 89.2
12 | C=CCc1cccc(/C=N/NC(=O)CN2CCN(Cc3ccccc3)CC2)c1O | 70.5% and 67% | 65.4 | 25.7 | 31.6 | 12.3 | 8.85 | 19.2 | 19.7
13 | Cc1ccc(NC(=O)C2(c3ccc4c(c3)OC(F)(F)O4)CC2)nc1-c1cccc(C(=O)O)c1 [VX-809 (Lumacaftor)] | 108% and 106% | 112 | 115 | 113 | 109 | 106 | 106 | 122
14 | O=C(O)c1ccc(-c2ccc(C=C3SC(=S)N(Cc4ccccc4)C3=O)o2)cc1 [Leukadherin-1] | 89.1% and 83.5% | 82.9 | 85.4 | 96.4 | 82.3 | 91.9 | 89 | 112
15 | CCC(CC)CC1(C(=O)Nc2ccccc2SC(=O)C(C)C)CCCCC1 | 94.6% and 96.2% | 103 | 96 | 97.5 | 90.1 | 95.5 | 83.2 | 85.5
16 | COc1ccc(CCNCC(O)COc2cccc(C)c2)cc1OC (stereo not drawn) [Bevantolol hydrochloride] | 92.7% and 89.9% | 88.2 | 82.8 | 93.4 | 90.6 | 91.2 | 81.8 | 84.8
17 | C=C1[C@H](OC(=O)/C=C(\C)CC)C[C@@H](C(C)C)[C@@H]2[C@@H]([C@@H](C)OC(C)=O)C(=O)C[C@@H]12 [Tussilagone] | 83% and 91.6% | 89.5 | 57 | 53.2 | 64.5 | 71.3 | 56.6 | 77.6
18 | CCCc1cc(C)[nH]c(=O)c1CNC(=O)c1cc(-c2ccc(N3CCN(C)CC3)nc2)nc2c1cnn2C(C)C | 15.9% and 4.45% | 20.9 | 85.6 | 47.7 | 55.9 | 78.5 | 0.4 | 0.41
19 | CCn1cc(C(=O)O)c(=O)c2cc(F)c(N3CCNCC3)nc21 [Enoxacin (Penetrex)] | 111% and 106% | 108 | 109 | 111 | 105 | 110 | 112 | 105
20 | CC1(C)O[C@@H]2C[C@H]3[C@@H]4CCC5=CC(=O)C=C[C@]5(C)[C@@]4(F)[C@@H](O)C[C@]3(C)[C@]2(C(=O)CO)O1 [Triamcinolone Acetonide] | 101% and 100% | 102 | 107 | 97.1 | 100 | 95.3 | 114 | 115
21 | OC[C@H]1O[C@@H](Oc2ccc(O)cc2)[C@H](O)[C@@H](O)[C@@H]1O [Arbutin (Uva, p-Arbutin)] | 104% and 97.2% | 95.1 | 96.6 | 104 | 103 | 101 | 100 | 107

Row | Compound | cell viability ([1]; SRSF2 genotype: SRSF2 P95H/wt) | cell viability ([1]; SRSF2 genotype: SRSF2 wt/wt) [%] | cell viability ([2]; SRSF2 genotype: SRSF2 P95H/wt) [%] | cell viability ([2]; SRSF2 genotype: SRSF2 wt/wt) [%] | cell viability ([3]; SRSF2 genotype: SRSF2 P95H/wt) [%] | cell viability ([3]; SRSF2 genotype: SRSF2 wt/wt) [%] | cell viability ([4]; SRSF2 genotype: P95H/wt) [%] | cell viability ([4]; SRSF2 genotype: wt/wt) [%]
22 | Nc1ccn([C@@H]2O[C@H](CO)[C@@H](O)C2(F)F)c(=O)n1 [Gemcitabine (Gemzar)] | 89% and 104% | 101 | 21.3 | 24.4 | 4.86 | 1.1 | 7.55 | 8.99
23 | CCCc1cc(-c2nc(-c3ccc(C)cc3)cs2)ccn1 [Fatostatin] | 22.9% and 30.5% | 39 | 46.2 | 36 | 51.6 | 35.5 | 34.2 | 35.4
24 | Cc1nc(-c2ccc(OCC(C)C)c(C#N)c2)sc1C(=O)O [Febuxostat (Uloric)] | 93.4% and 98.2% | 100 | 102 | 111 | 107 | 105 | 119 | 123
25 | CN(C)C(=O)c1ccc(S(=O)(=O)c2ccc(NC(=O)C(C)(O)C(F)(F)F)c(Cl)c2)cc1 (stereo not drawn) | 75.7% and 74.8% | 74.2 | 60.1 | 58 | 78.4 | 84.5 | 52.9 | 55.2
26 | CCC(C)C(NC(=O)C(C(C)CC)N(C)C(C)=O)C(=O)NC(C(=O)NC(CC(C)C)C(=O)C1(C)CO1)C(C)O (stereo not drawn) [Epoxomicin (BU-4061T)] | 1.56% and 1.91% | 0.91 | 0.3 | 0.71 | 0.14 | 0.17 | 0.15 | 0.14
27 | C[C@@H](N)[C@H]1CC[C@H](C(=O)Nc2ccncc2)CC1 | 105% and 97.4% | 102 | 93.7 | 94.6 | 97.2 | 96.9 | 85.9 | 91.2
28 | CCn1cc(C(=O)O)c(=O)c2cc(F)c(N3CCN(C)CC3)cc21 [Pefloxacin mesylate] | 97.5% and 101% | 96.6 | 105 | 100 | 100 | 103 | 109 | 115
29 | C[C@]12C=CC(=O)N[C@@H]1CC[C@@H]1[C@@H]2CC[C@]2(C)[C@@H](C(=O)Nc3cc(C(F)(F)F)ccc3C(F)(F)F)CC[C@@H]12 [Dutasteride] | 94.4% and 96.6% | 95 | 102 | 94.1 | 96 | 98.3 | 101 | 94.7
30 | O=C(Nc1ccccc1Br)N[C@@H]1CCN(c2ccc(C(F)(F)F)cn2)C1 | 88.5% and 90.8% | 91.5 | 89.3 | 101 | 98.5 | 99.3 | 78.4 | 89.7
31 | CC[C@H]1OC(=O)C[C@@H](O)[C@H](C)[C@@H](O[C@@H]2O[C@H](C)[C@@H](O[C@H]3C[C@@](C)(O)[C@@H](O)[C@H](C)O3)[C@H](N(C)C)[C@H]2O)[C@@H](CC=O)C[C@@H](C)C(=O)/C=C/C(C)=C/[C@@H]1CO[C@@H]1O[C@H](C)[C@@H](O)[C@@H](OC)[C@H]1OC [Tylosin] | 99.6% and 98.3% | 102 | 106 | 109 | 101 | 105 | 105 | 112
32 | CCOC(=O)C1=C(C)NC(=S)NC1c1cccc(O)c1 (stereo not drawn) [Monastrol] | 106% and 97.8% | 103 | 103 | 99.4 | 105 | 103 | 101 | 102
33 | COc1cc2ncnc(Nc3ccc(Oc4ccccc4)cc3C)c2cc1OC | 68% and 80.2% | 79.3 | 81.1 | 66 | 37.5 | 29.9 | 45.6 | 43
34 | COc1ccc2c(Oc3ccc(NC(=O)c4c(C)n(CC(C)(C)O)n(-c5ccccc5)c4=O)nc3)ccnc2c1 | 46% and 69.9% | 50 | 84.8 | 97.3 | 11 | 10.7 | 27.8 | 35.9
35 | CCCCC(CC)COC(=O)C=Cc1ccc(OC)cc1 (stereo not drawn) [Octinoxate] | 106% and 102% | 103 | 96.9 | 109 | 99.5 | 108 | 90.2 | 93.4
36 | O=C(NCc1ccc(Oc2ccccc2)cc1)c1nc(-c2cc(Br)c(O)c(Br)c2)no1 | 77.6% and 72% | 66.7 | 80.5 | 91.8 | 59.8 | 84.5 | 88.4 | 81.9
37 | CC(C)(C)C(=O)Nc1ccc2c(c1)C(=O)C(=O)c1ccccc1-2 [SF1670 (PTEN inhibitor)] | 84.3% and 70.9% | 56.8 | 2.56 | 70.5 | 88.4 | 39.2 | 65.8 | 76.2
38 | Cc1cc2c(F)c(Oc3ncnn4cc(OC[C@@H](C)O)c(C)c34)ccc2[nH]1 | 94.6% and 98.7% | 99.5 | 107 | 106 | 97.5 | 104 | 97.5 | 86.6
39 | C[C@H](CCC(=O)NCC(=O)O)[C@H]1CC[C@H]2[C@@H]3[C@H](O)C[C@@H]4C[C@H](O)CC[C@]4(C)[C@H]3C[C@H](O)[C@]12C [Glycocholic acid] | 107% and 108% | 109 | 106 | 102 | 100 | 109 | 117 | 98
40 | NCCc1c[nH]cn1 [Histamine 2HCl] | 99% and 106% | 105 | 96.7 | 96.1 | 69 | 82.3 | 110 | 88.3
41 | C=CC(=O)Nc1ccc2ncnc(Nc3cccc(Br)c3)c2c1 | 66% and 72.7% | 71.1 | 70 | 86.8 | 61.6 | 81.3 | 50 | 50.9
